The campaign covered roughly 52,000 compounds. About 4,300 (8.3%) were called active. Rule as the data show it: active = survival mostly below about 52% (no sharp cut-off); inactive = mostly above about 56%. This excerpt belongs to a sample that is enriched for actives.
Test system: DeltatarO mutant
Assay: S. aureus survival, RN4220 and DeltatarO strains – OD600, teichoic acid synthesis inhibitors, primary screen (AID 463173)
Details: S. aureus RN4220 wild type/DeltatarO growth, OD600, 18 h, active compounds read low, screened at 18.75 µg/mL (by protocol)

SMILES	survival
Cc1ccc(NC(=O)CC(c2ccc(F)cc2)N2Cc3ccccc3C2=O)cc1C (stereo unspecified)	74% (inactive)
COc1cccc(-c2noc(COc3cccc(C)c3C)n2)c1	84% (inactive)
CCNC(=O)c1nn(-c2ccccc2C)nc1CO	106% (inactive)
COc1ccc(C)cc1S(=O)(=O)Nc1cccc(-c2ccc(N3CCC(C)CC3)nn2)c1	-2% (active)
Cc1ccc(NC(=O)Cn2nnc(-c3nc(-c4ccncc4)no3)c2N)c(C)c1	92% (inactive)
CCOC(=O)c1cnc2c(C)c(Cl)ccc2c1Nc1ccc(N2CCOCC2)cc1	43% (inactive)
O=C(Nc1ccc(F)cc1)c1ncn(-c2ccccc2)n1	86% (inactive)
CCn1cc(S(=O)(=O)c2ccc(OC)cc2)c(=O)c2cc(F)c(N3CCC(C)CC3)cc21	83% (inactive)
Cc1cc2c(cc1C)C(C)CC(C)(C)N2 (stereo unspecified)	94% (inactive)
CCOc1ccc(-n2nc3ccc(NC(=O)Cc4ccccc4)cc3n2)cc1	74% (inactive)
Cc1ccc(C(=O)Nc2cccc(-c3nc4ccccc4o3)c2)c(Cl)c1	53% (inactive)
COCC(=O)Nc1cccc(-c2nc3cccnc3s2)c1	68% (inactive)
O=C(Nc1c(C(=O)N2CCN(c3ccccc3F)CC2)oc2ccccc12)c1ccc(Br)o1	80% (inactive)
COc1ccc(-c2nc3sc(CCNC(=O)c4ccc(Br)o4)c(C)n3n2)cc1	92% (inactive)
CCOc1ccccc1NC(=O)CN1c2ccccc2S(=O)(=O)c2ccccc21	37% (active)
COc1ccc(-c2n[nH]c3c2C(c2ccc(O)cc2)N(c2ccc(Br)cc2)C3=O)cc1 (stereo unspecified)	-3% (active)
Cc1ccc(NC(=O)CSc2nc3ccccc3nc2N2CCOCC2)cc1	54% (inactive)
Cc1cccc(C)c1OCCn1c(C2CC(=O)N(Cc3ccc(F)cc3)C2)nc2ccccc21 (stereo unspecified)	4% (active)
Cc1ccc(CNC(=O)c2ccc(CSCc3c(F)cccc3Cl)o2)cc1	90% (inactive)
O=C(CSc1nc2c([nH]c3ccccc32)c(=O)n1-c1cccc(C(F)(F)F)c1)N1CCc2ccccc21	78% (inactive)
CCN(CC)c1ccc(NC(=O)C2CCN(S(=O)(=O)c3ccc4c(c3)oc(=O)n4C)CC2)c(C)c1	90% (inactive)
CCn1cc(C(=O)NCc2ccc(Cl)cc2)c(=O)c2cc(S(=O)(=O)N(C)C3CCCCC3)ccc21	70% (inactive)
COc1ccccc1N1CCN(C(=O)CSc2nc3ccccc3nc2Cc2ccccc2)CC1	101% (inactive)

SMILES	survival
CCCCC(=O)Nc1cc(-c2nc3cccnc3s2)ccc1C	35% (active)
Cc1sc2c(c1C)c(=O)n(CCc1ccccc1)c(=O)n2Cc1ccc(F)cc1	52% (inactive)
O=C(CSc1nnc(-c2ccccc2)o1)N1CCCc2ccccc21	80% (inactive)
CC(NC(=O)C(=O)Nc1c2c(nn1-c1ccccc1)CSC2)c1ccccc1 (stereo unspecified)	61% (inactive)
CCCSc1nnc2c(n1)OC(c1sccc1C)Nc1ccccc1-2 (stereo unspecified)	79% (inactive)
O=c1n(Cc2ccc(F)cc2Cl)c2ccccc2c2nc(-c3ccccc3)nn12	125% (inactive)
Cc1ccc(NC(=O)CCc2nc3cccnc3n2-c2ccccc2)cc1	80% (inactive)
COc1ccc(N(C)C(C)=O)cc1	91% (inactive)
CCN(C(=O)c1cc2c(=O)oc3ccc(C)cc3c2s1)c1ccccc1C	63% (inactive)
CC(C)c1nn2c(=O)cc(COC(=O)c3ccccc3Cl)nc2s1	88% (inactive)
CCCCc1ccc(Nc2ncnc3c2cnn3-c2ccc(C)cc2)cc1	17% (active)
Cc1ccc(C)c(N2CCN(C(=O)c3cc4cc5ccc(C)cc5nc4o3)CC2)c1	90% (inactive)
CCC(O)c1nc2ccccc2n1Cc1cc(C)ccc1C (stereo unspecified)	86% (inactive)
Cc1ccc(C(C)C)c(OCC(=O)Nc2cccc(-c3nc4ncccc4o3)c2)c1	2% (active)
Cc1ccc(NC(=O)CN2CCSc3ccc(S(=O)(=O)N4CCCC4)cc32)cc1	77% (inactive)
C=C(C)Cn1c(SCC(=O)c2ccccc2)nc2sc3c(c2c1=O)CCCC3	69% (inactive)
O=C(O)c1ccc(-c2cccc(Cl)c2)o1	67% (inactive)
CCOc1ccc(CCNC(=O)C2CCN(C(=O)N3CC(CC)Oc4ccc(C)cc43)CC2)cc1 (stereo unspecified)	63% (inactive)
COc1cccc(OC)c1C(=O)Nc1cccc(-c2cn3ccsc3n2)c1	82% (inactive)
O=C(Cn1c(=O)nc(-c2ccccc2F)c2cc(Cl)ccc21)Nc1ccccc1C(F)(F)F	96% (inactive)
COc1ccc2nc(NC(=O)c3nc(SCc4ccc(F)cc4)ncc3Cl)sc2c1	53% (inactive)
COc1cc(OC)cc(C(=O)Nc2cc(NC(=O)c3ccco3)ccc2OC)c1	83% (inactive)
CCOC(=O)Cc1c(C)nc2cc(C)nn2c1C	98% (inactive)

SMILES	survival
Cc1ccc(-n2c(=O)c3c(C)c(C(=O)N(C)C)sc3n(CC(=O)C(C)(C)C)c2=O)cc1C	107% (inactive)
Cc1nnnn1CCC(=O)NC(C)c1ccccc1 (stereo unspecified)	84% (inactive)
COc1cccc2cc(-c3nc4ccc(C)cc4[nH]3)c(=O)oc12	98% (inactive)
Cc1ccc(N2CC(NC(=O)c3cccc(Cl)c3)CC2=O)cc1C (stereo unspecified)	75% (inactive)
N#CC1(Nc2ccccc2Cl)C(=O)Nc2ccccc21 (stereo unspecified)	69% (inactive)
Cc1ccc(Nc2c3c(nc4nncn24)CCC3)cc1	62% (inactive)
Cc1csc2nc(CCNS(=O)(=O)c3ccccc3)cn12	79% (inactive)
CC(C)c1ccc(NS(=O)(=O)c2ccc3[nH]cc(C(=O)NC4CCCCC4)c(=O)c3c2)cc1	14% (active)
CCN(c1ccccc1)S(=O)(=O)c1nnc(NC(=O)C(C)(C)C)s1	49% (inactive)
Cc1cccc(NC(=O)c2cnc3sc(N4CCCC4)nn3c2=O)c1C	73% (inactive)
CC(C)NS(=O)(=O)c1ccc2nc(NC(=O)c3cncc(Br)c3)sc2c1	87% (inactive)
Cc1cc(C)c(NC(=O)C2CCN(c3nn4c(=O)cc(C)nc4s3)CC2)c(C)c1	103% (inactive)
O=S1(=O)C=C(Sc2nc3ccccc3s2)c2ccccc21	4% (active)
COc1cccc(NC(=O)CSc2ncc3c(n2)-c2ccc(Cl)cc2N(C)S3(=O)=O)c1	37% (active)
COc1cc(OC)c(NS(=O)(=O)c2cc3c(cc2C)NC(=O)CO3)cc1Cl	88% (inactive)
CCc1ccc(Nc2nc3ccccc3c3nnc(C)n23)cc1	92% (inactive)
Cc1cccc(NC(=O)N2CCC(CN3CCCCCC3)CC2)c1C	81% (inactive)
Cc1ccc(NS(=O)(=O)c2c(C(=O)N3CCCCCC3)c(C)n(C)c2C)cc1F	83% (inactive)
CC(=O)Nc1nonc1-c1nnc(SCC(=O)Nc2ccccc2)n1-c1ccccc1	39% (active)
CCOC(=O)c1c(NC(=O)c2ccc(S(=O)(=O)N(CC(C)C)CC(C)C)cc2)sc2c1CCN(C(=O)OCC)C2	124% (inactive)
CCOC(=O)c1cccc(NC(=O)CCNS(=O)(=O)c2cccc3nonc23)c1	46% (active)
COc1ccc(CCNC(=O)c2cc3n(n2)C(C(F)(F)F)CC(C2CC2)N3)cc1OC (stereo unspecified)	99% (inactive)
Cc1ccc(N2CCN(C(=O)NCc3noc4ccccc34)CC2C)cc1 (stereo unspecified)	30% (active)

SMILES	survival
O=C(NCCOCCn1c(=O)oc2ccccc21)Nc1cccc(Cl)c1	75% (inactive)
CCOC(=O)c1nc(Nc2ccc(C(C)=O)cc2)c2ccccc2n1	49% (inactive)
O=C(CN1C(=O)CCc2cc(S(=O)(=O)N3CCCCC3)ccc21)NCc1ccc(Cl)cc1	78% (inactive)
CCOc1ccc(NC(=O)Cn2c(=O)c(CNc3ccc(CC)cc3)cc3cc4c(cc32)OCO4)cc1	47% (active)
O=c1n(Cc2ccc(Cl)cc2)c2ccccc2c2nc(-c3ccccc3)nn12	95% (inactive)
CC1CCN(S(=O)(=O)c2ccc3c(c2)oc(=O)n3CC(=O)O)CC1	0% (active)
CCOc1ccccc1NC(=O)c1sc2nc3c(cc2c1N)CN(Cc1ccccc1)CC3	63% (inactive)
COc1cc(NC(=O)c2cc(Cl)ccc2Cl)ccc1NC(=O)c1cc2ccccc2o1	55% (inactive)
Cc1cccc(NC(=O)CSc2ccc(-c3ccccn3)nn2)c1	103% (inactive)
CCOc1ccc(NC(=O)CSc2nc3c([nH]c4ccccc43)c(=O)n2-c2cc(C)cc(C)c2)cc1	89% (inactive)
Cc1nn(-c2ccccc2)c(-n2cccc2)c1C(=O)NCCCN1CCN(c2ccccc2F)CC1	63% (inactive)
CCCN1C(=O)CC(C(=O)OC)=C1C	81% (inactive)
CNc1oc(/C=C/c2cc(OC)c(OC)c(OC)c2)nc1C#N	69% (inactive)
CCN(CC)C(=O)c1sc2c(c1C)c(=O)n(-c1ccc(Cl)c(Cl)c1)c(=O)n2Cc1cc(=O)n2c(C)cccc2n1	32% (active)
Cc1cc(C)c2oc(C(=O)Nc3sc4c(c3C(=O)NCc3ccco3)CCCC4)cc(=O)c2c1	82% (inactive)
CCOC(=O)c1cc2c(=O)n3ccccc3nc2n(Cc2ccco2)c1=NC(=O)c1ccc(F)cc1	43% (active)
Cc1cc(O)c(C(c2ccccc2Cl)N2CCCCC2)c(=O)n1Cc1ccco1 (stereo unspecified)	76% (inactive)
Cc1onc2c1C(=O)CC(C)(C)C2	73% (inactive)
CCOc1ccc(-c2cc3nc(C4CCN(C(=O)OC(C)(C)C)CC4)c(C(=O)Nc4cccc(C(F)(F)F)c4)cn3n2)cc1	79% (inactive)
O=C(Cn1ccn(-c2ccc(F)cc2)c(=O)c1=O)Nc1ccc(F)cc1	60% (inactive)
O=C(CSc1nnc(Cc2ccccc2)o1)N(c1ccccc1)c1ccccc1	78% (inactive)
COC(=O)c1sc2cccc(F)c2c1S(=O)(=O)NCc1ccc(F)cc1	103% (inactive)

Reference: PubChem BioAssay AID463173 (ICCB-Longwood Screening Facility, Harvard Medical School, 2010)
